Measured values taken from article PMC4336329 (PLoS ONE, 2015).
Among all 310,000 compounds or so, about 14,000 (4.5%) showed an effect of 50% or more. The effect is printed as a negative number. This is one part of a sample in which strong results are shown more often than they occur.
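Note: peak tail current of the secondary pulse compared with the same well before compound.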

These molecules were tested against human ether-à-go-go-related gene (hERG) potassium channel (human, UniProt Q12809) (assay: primary screen, population patch clamp on CHO cells stably expressing hERG; higher = less effect of the substance).
Chain of human ether-à-go-go-related gene (hERG) potassium channel (Q12809 whole entry, looked up): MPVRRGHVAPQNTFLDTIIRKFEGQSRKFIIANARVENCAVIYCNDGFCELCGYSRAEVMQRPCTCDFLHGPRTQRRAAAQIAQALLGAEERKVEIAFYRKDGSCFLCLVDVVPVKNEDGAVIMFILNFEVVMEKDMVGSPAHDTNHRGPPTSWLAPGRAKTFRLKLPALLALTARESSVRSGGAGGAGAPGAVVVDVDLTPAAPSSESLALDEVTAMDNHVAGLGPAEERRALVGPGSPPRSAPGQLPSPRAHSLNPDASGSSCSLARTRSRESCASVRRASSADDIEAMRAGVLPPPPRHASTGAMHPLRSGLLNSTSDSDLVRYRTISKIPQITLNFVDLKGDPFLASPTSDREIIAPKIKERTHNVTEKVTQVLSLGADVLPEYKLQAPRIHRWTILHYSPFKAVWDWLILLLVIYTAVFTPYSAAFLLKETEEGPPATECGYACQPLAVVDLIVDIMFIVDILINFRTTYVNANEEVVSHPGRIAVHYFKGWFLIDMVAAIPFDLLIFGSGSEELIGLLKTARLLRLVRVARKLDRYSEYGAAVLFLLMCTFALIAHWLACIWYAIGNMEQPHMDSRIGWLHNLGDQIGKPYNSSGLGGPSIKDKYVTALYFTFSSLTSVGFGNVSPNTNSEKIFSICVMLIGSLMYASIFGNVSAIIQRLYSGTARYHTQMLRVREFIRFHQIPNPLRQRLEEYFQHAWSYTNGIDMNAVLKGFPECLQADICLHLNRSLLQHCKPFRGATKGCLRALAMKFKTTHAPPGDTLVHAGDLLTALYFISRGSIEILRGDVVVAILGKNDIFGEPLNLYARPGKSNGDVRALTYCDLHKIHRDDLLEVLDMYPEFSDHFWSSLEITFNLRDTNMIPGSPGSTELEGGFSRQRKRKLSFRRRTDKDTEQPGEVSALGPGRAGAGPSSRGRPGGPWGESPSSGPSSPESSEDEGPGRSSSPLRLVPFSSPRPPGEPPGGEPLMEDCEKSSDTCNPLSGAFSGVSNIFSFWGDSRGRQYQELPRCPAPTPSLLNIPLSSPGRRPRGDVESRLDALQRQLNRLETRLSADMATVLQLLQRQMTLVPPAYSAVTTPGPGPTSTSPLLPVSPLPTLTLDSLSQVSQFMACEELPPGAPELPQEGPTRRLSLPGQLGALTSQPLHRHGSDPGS
`Cc1cc(S(=O)(=O)NCC(c2ccc3c(c2)OCO3)N2CCOCC2)ccc1F` (stereo not drawn) was tested, and the “hERG current change (%, negative = inhibition) at 10uM” value was -20.7%. For `COc1cc(C(=O)NCCC(c2ccccc2)c2ccccc2)cc(OC)c1OC`, the “hERG current change (%, negative = inhibition) at 10uM” value was 0.15%. `Cc1ccc2oc(=O)c3cnn(CC(=O)NC4CCCCC4C)c3c2c1` (stereo not drawn) was tested, and the “hERG current change (%, negative = inhibition) at 10uM” value was 8.43%. For `Cc1ccc(C)c(-c2cc(C(=O)Nc3cccc(C(=O)O)c3)c3ccccc3n2)c1`, the “hERG current change (%, negative = inhibition) at 10uM” value was 20.3%. In the case of `CC1=C(C(=O)OCC2CCCO2)C(c2ccccc2Cl)NC(=O)N1` (stereo not drawn), the “hERG current change (%, negative = inhibition) at 10uM” value is reported as 14.1%. `N#Cc1nc(Cc2ccccc2)oc1N1CCC(Cc2ccccc2)CC1` was tested, and the “hERG current change (%, negative = inhibition) at 10uM” value was 24.5%. For `O=C(Nc1ccc(Cl)c(Cl)c1)N(CCCN1CCOCC1)Cc1cccnc1`, the “hERG current change (%, negative = inhibition) at 10uM” value was -55.5%. `Cl.OCCN1CCN(CC(O)COc2ccc(-c3ccccc3)cc2)CC1` (stereo not drawn) was tested, and the “hERG current change (%, negative = inhibition) at 10uM” value was -45.9%. `O=C(Nc1ccc(N2CCN(C(=O)c3ccccc3)CC2)cc1)c1cccnc1` was tested, and the “hERG current change (%, negative = inhibition) at 10uM” value was -1.77%. `O=C(c1cc(-c2ccccc2)on1)N1CCN(Cc2ccc3c(c2)OCO3)CC1` was tested, and the “hERG current change (%, negative = inhibition) at 10uM” value was -50.1%. In the case of `CC1CCN(CCC(=O)Nc2ccc(Br)cc2)CC1.Cl`, the “hERG current change (%, negative = inhibition) at 10uM” value is reported as -54.6%. In the case of `N#Cc1nc(COc2ccc(Cl)cc2)oc1N1CCN(Cc2ccccc2)CC1`, the “hERG current change (%, negative = inhibition) at 10uM” value is reported as -1.08%. For `Cc1nn(C(C)C(=O)N2CCc3ccccc32)c(C)c1[N+](=O)[O-]` (stereo not drawn), the “hERG current change (%, negative = inhibition) at 10uM” value was 10%. In the case of `CCc1c2c(nc3ccc(OC(=O)N4CCC(N5CCCCC5)CC4)cc13)-c1cc3c(c(=O)n1C2)COC(=O)[C@]3(O)CC.Cl.O`, the “hERG current change (%, negative = inhibition) at 10uM” value is reported as 12.8%. With `CC1(C)Cc2c(sc(NC(=O)COc3ccc(Cl)cc3)c2C(N)=O)C(C)(C)N1` the “hERG current change (%, negative = inhibition) at 10uM” value was 0.951%. `CC[C@@]12C(=O)N(c3cccc(F)c3)C(=O)N1[C@H](c1cccc(C)c1)[C@@H]1C(=O)N(Cc3ccccc3)C(=O)[C@@H]12` was tested, and the “hERG current change (%, negative = inhibition) at 10uM” value was 0.427%. For `Cn1c(=O)c2c(nc(NCc3ccc4c(c3)OCO4)n2Cc2ccc(F)cc2)n(C)c1=O`, the “hERG current change (%, negative = inhibition) at 10uM” value was -5.77%. For `CN(C)S(=O)(=O)c1ccc(NC(=O)CCNC(=O)c2ccc([N+](=O)[O-])cc2)cc1`, the “hERG current change (%, negative = inhibition) at 10uM” value was -12.7%. For `COc1ccccc1NC(=O)C(C)OC(=O)c1cccc(-n2cnnn2)c1` (stereo not drawn), the “hERG current change (%, negative = inhibition) at 10uM” value was -35.2%. In the case of `COc1ccc2nc(/C=N/NC(=O)[C@H](C)NC(=O)OC(C)(C)C)ccc2c1`, the “hERG current change (%, negative = inhibition) at 10uM” value is reported as -7.25%. For `O=C(CSc1nnc(COc2ccc3c(c2)CCCC3)o1)Nc1ccc(F)cc1`, the “hERG current change (%, negative = inhibition) at 10uM” value was 10.2%. With `CC1CC(C)(C)CC(=O)C1C(=O)c1ccccc1` (stereo not drawn) the “hERG current change (%, negative = inhibition) at 10uM” value was 16.4%. With `Nn1c(SCC(=O)Nc2ccccc2F)nnc1-c1cccs1` the “hERG current change (%, negative = inhibition) at 10uM” value was -65.7%. `CCCC[n+]1ccc(-c2nc3ccc([N+](=O)[O-])cc3[nH]2)cc1` was tested, and the “hERG current change (%, negative = inhibition) at 10uM” value was -59.5%. In the case of `CCCCCCCNC(=O)C1(CC2CC(c3ccc(Cl)cc3)=NO2)CCN(C(=O)C2(C)CC2)CC1` (stereo not drawn), the “hERG current change (%, negative = inhibition) at 10uM” value is reported as -55.8%. For `O=[N+]([O-])c1cc(CS(=O)(=O)Oc2ccc(Cl)cc2)c(O)c([N+](=O)[O-])c1`, the “hERG current change (%, negative = inhibition) at 10uM” value was 15.1%. For `CCOc1ccccc1OCCN1CCCC1`, the “hERG current change (%, negative = inhibition) at 10uM” value was 9.51%. `Cc1ccc(S(=O)(=O)CCC(=O)N(Cc2nnc(-c3ccc(Cl)cc3)o2)C2CC2)cc1` was tested, and the “hERG current change (%, negative = inhibition) at 10uM” value was -12.7%. `COCc1ccc(CN2CCC(C(=O)Nc3cccc(-c4cscn4)c3)CC2)o1` was tested, and the “hERG current change (%, negative = inhibition) at 10uM” value was -18.9%. In the case of `O=C(COC(=O)CCCC1=NS(=O)(=O)c2ccccc2N1)Nc1ccccc1`, the “hERG current change (%, negative = inhibition) at 10uM” value is reported as 24.7%. In the case of `COc1ccc(CN(CCCN2CCOCC2)C(=O)Nc2ccccc2)cc1OC`, the “hERG current change (%, negative = inhibition) at 10uM” value is reported as -10.9%. `Cc1ccc(S(=O)(=O)n2[nH]c(=O)cc2NC(=O)c2cccs2)cc1` was tested, and the “hERG current change (%, negative = inhibition) at 10uM” value was -0.667%. With `COc1cc(SC)ccc1C(=O)Nc1ccc2c(c1)OCCO2` the “hERG current change (%, negative = inhibition) at 10uM” value was -18.4%. For `Cc1cccc(NC(=O)c2cc3ccccc3o2)c1`, the “hERG current change (%, negative = inhibition) at 10uM” value was -19.8%. For `Cl.O=C(OCCN1CCCCC1)c1cccc(Cl)c1`, the “hERG current change (%, negative = inhibition) at 10uM” value was -30.6%. In the case of `O=C1CC2OCC=C3CN4CCC56c7cc([N+](=O)[O-])ccc7N1C5C2C3CC46` (stereo not drawn), the “hERG current change (%, negative = inhibition) at 10uM” value is reported as -22.4%. `Cc1cccc2cc(CN(Cc3ccccc3)C(=O)N(C)C)c(=O)[nH]c12` was tested, and the “hERG current change (%, negative = inhibition) at 10uM” value was -11.5%. For `CC(=O)N1c2ccc(S(=O)(=O)N3CCC(C(=O)Nc4cccc(C(F)(F)F)c4)CC3)cc2CC1C` (stereo not drawn), the “hERG current change (%, negative = inhibition) at 10uM” value was 11.7%. In the case of `O=C(O)COCC(=O)N1CCCN(c2ccc(C(F)(F)F)cn2)CC1`, the “hERG current change (%, negative = inhibition) at 10uM” value is reported as 14.3%. For `COC(=O)c1cccnc1SCc1ccccc1`, the “hERG current change (%, negative = inhibition) at 10uM” value was -14.9%. In the case of `O=P(O)(OCc1ccccc1)OCc1ccccc1`, the “hERG current change (%, negative = inhibition) at 10uM” value is reported as 12.1%. For `CC/C=C/C(=O)N1CC2(CC(c3cccc(NC(=O)COc4ccc(Cl)cc4)c3)=NO2)C[C@H]1C(N)=O` (stereo partly drawn), the “hERG current change (%, negative = inhibition) at 10uM” value was -64.7%. With `O=C(CSc1nc(-c2ccccc2)cs1)N1CCc2ccccc21` the “hERG current change (%, negative = inhibition) at 10uM” value was 3.61%. With `O=C1CCN(Cc2ccc(Br)cc2)CCN1[C@H](CO)c1ccccc1` the “hERG current change (%, negative = inhibition) at 10uM” value was -3.45%. `CCc1ccc2nc3nc(C)cc(C)c3c(N)c2c1` was tested, and the “hERG current change (%, negative = inhibition) at 10uM” value was 1.12%. `Cc1nc(NC(=O)c2ccccc2)sc1-c1csc(NCCc2ccccc2)n1` was tested, and the “hERG current change (%, negative = inhibition) at 10uM” value was 12%. In the case of `CN1CCN(c2c(F)cc([N+](=O)[O-])c(N)c2Br)CC1`, the “hERG current change (%, negative = inhibition) at 10uM” value is reported as -45.3%. `Cc1ccc(N2C(=O)SC(Cc3ccccc3)C2=O)cc1` (stereo not drawn) was tested, and the “hERG current change (%, negative = inhibition) at 10uM” value was 13.7%. For `Cc1ccccc1NC(=O)Cc1nc(COC(=O)c2ccc(Cl)nc2)cs1`, the “hERG current change (%, negative = inhibition) at 10uM” value was 2.75%. For `Nc1nc(NC(=O)/C=C/c2ccc(F)cc2)nn1-c1ccccc1`, the “hERG current change (%, negative = inhibition) at 10uM” value was -53.4%. With `CCOc1cccc(CN2CCC(n3nccc3NC(=O)CCCc3ccccc3)CC2)c1` the “hERG current change (%, negative = inhibition) at 10uM” value was -27.5%. For `O=C(NCc1cccs1)c1cc(S(=O)(=O)N2CCOCC2)c(Cl)cc1Cl`, the “hERG current change (%, negative = inhibition) at 10uM” value was -81.6%. With `COc1ccc2c(CC(=O)OCC(=O)Nc3ccc(C)cc3)coc2c1` the “hERG current change (%, negative = inhibition) at 10uM” value was -1.56%. For `O=C(O)c1ccc(-n2nnnc2SCc2ccccc2)cc1`, the “hERG current change (%, negative = inhibition) at 10uM” value was 8.05%.
